This assay concerns the target Vasopressin V1b receptor (Homo sapiens) (UniProt P47901). The assay is described as follows: Counterscreen Concentration-Response Assay for Antagonists of the Neuropeptide S Receptor: Vasopressin Receptor Calcium Signal Transduction. Conditions: CHO-AVPR1B, vasopressin-stimulated calcium fluorescence, FDSS. An excerpt: NIH Chemical Genomics Center [NCGC] NIH Molecular Libraries Probe Production centers Network [MLPCN] MLPCN Grant: X01-DA026210-01 Assay Submitter (PI): Heilig, Markus Alexander NCGC Assay Overview: Neuropeptide S receptor (NPSR), previously known as GPR154, is a recently de-orphanized G protein coupled receptor. Its endogenous ligand is the 20 amino acids peptide Neuropeptide S (NPS). […] NPS and its receptor are found in various tissues. Specifically they are highly expressed in brain areas that have been implicated in modulation of arousal, stress and anxiety. […] This change in intracellular calcium can be detected using a calcium indicator dye on a calcium imaging plate reader system (FDSS). […]
NCGC Assay Protocol Summary: A Chinese hamster ovary (CHO) cell line stably expressing human vasopressin receptor (AVPR1B) was maintained in F-12 Kaighn's media (Invitrogen, Carlsbad, CA, 21127) supplemented with 10 % FBS, 100 units/ml penicillin, 100 ug/ml streptomycin and 250 ug/ml geneticin at 37C, 5% CO2 in a humidified atmosphere. […] The assay was performed on a FDSS-7000 kinetic plate reader in 1536-well format. The maximums of kinetic fluorescence responses were converted into text files using the instrument's software data export utility. […] AC50 values were determined from concentration-response data modeled with the standard Hill equation. […]

Records with an inconclusive call do not appear. A number with no mark means an inactive call. Calls come from the whole dose curve; as a rule, active = well fitted curve in the direction sought with a large enough effect; inconclusive = small, poorly fitted or top-dose-only effect, or another doubt; inactive = no such curve, though single readings can be large or run the other way.

Vasopressin V1b receptor (Homo sapiens), sequence (P47901 whole entry, looked up): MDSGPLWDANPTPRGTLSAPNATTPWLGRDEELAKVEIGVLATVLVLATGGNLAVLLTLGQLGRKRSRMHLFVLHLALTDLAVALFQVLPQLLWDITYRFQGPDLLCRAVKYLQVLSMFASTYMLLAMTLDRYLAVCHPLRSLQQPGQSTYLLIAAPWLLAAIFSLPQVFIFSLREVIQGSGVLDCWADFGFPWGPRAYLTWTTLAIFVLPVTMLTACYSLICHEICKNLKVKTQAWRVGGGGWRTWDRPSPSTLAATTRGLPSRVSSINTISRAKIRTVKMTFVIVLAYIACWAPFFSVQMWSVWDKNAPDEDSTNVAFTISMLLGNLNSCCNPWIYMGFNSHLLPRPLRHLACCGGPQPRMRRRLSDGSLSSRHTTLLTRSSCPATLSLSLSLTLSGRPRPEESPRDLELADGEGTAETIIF

With `Cc1c(P(=S)(c2ccccc2)c2ccccc2)[n+]2ccccc2n1C`, the max response is 7.72%.
